Laboratory results: PubChem BioAssay (NCI)
Compounds without any hit were thinned out: in the full panel of roughly 83,000, 20% have a hit.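 The test compound was applied at a single concentration to cells in 96-well plates for 48 hours, and percent growth was recorded.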 The source made the active and inactive calls. Rule for the calls: active = growth percent below 10; inactive = the rest.

test system: MDA-MB-468 breast; assay: NCI-60 one-dose screen, 48 h (100 = growth as untreated, 0 = no growth, -100 = all killed); details: 10 µM unless noted

| SMILES | growth |
| --- | --- |
| CC1CCC(C)N(C)C1 (stereo unspecified) | 105% (inactive) |
| COc1ccc(OC)c(Nc2nnc(-c3cc(OC)c(OC)c(OC)c3)o2)c1 | 92% (inactive) |
| C/C(=N\Nc1cc(C)nc2ccc(Br)cc12)c1ccc([N+](=O)[O-])cc1 | 51.5% (inactive) |
| CCCOC(=O)c1ccc2c(c1)[N+](=O)C(C(=O)c1ccccc1)=C(C(F)(F)F)[N+]2=O | -81.4% (active) |
| COc1cc(/C=C2\SC(=S)N(/C=C/c3nc4ccccc4[nH]c3=O)C2=O)cc(OC)c1OC | 81.2% (inactive) |
| CCCCc1ccc(NS(=O)(=O)c2cc3c4c(c2)CCN4C(=O)CC3)cc1 | -25.9% (active) |
| COc1ccc(C(=O)Nc2ncc(Cc3cccc(Cl)c3)s2)cc1OC | -1.51% (active) |
| O=C(OCC(O)C1OC(c2ccccc2)OC(COC(=O)c2ccccc2)C1O)c1ccccc1 (stereo unspecified) | 100% (inactive) |
| COc1cc(-c2cc(-c3cc4c([nH]c5ccccc54)c(-c4cc(OC)c(OC)c(OC)c4)n3)cc(-c3ccccc3)n2)cc(OC)c1OC | 8.91% (active) |
| CCCCCCNC(=O)Nc1ccc2cc3ccc(NC(=O)NCCCCCC)cc3nc2c1 | 18.6% (inactive) |
| CC(=O)N(CC(O)CO)c1c(I)c(C(=O)NCCO)c(I)c(C(=O)NCC(O)CO)c1I (stereo unspecified) | 110% (inactive) |
| CC(=O)NC1C(O[C@H]2C[C@H]3[C@@H]4CC=C5C[C@@H](O)CC[C@]5(C)[C@H]4CC[C@]3(C)[C@H]2[C@H](C)C(=O)CCC(C)C)OCC(O)C1O (stereo partly specified) | 51.6% (inactive) |
| COc1cc(C2CC(=O)Nc3c2c(C)nn3-c2nc3ccccc3[nH]2)c(OC)c(OC)c1OC (stereo unspecified) | 31.1% (inactive) |
| C#Cc1cccc(Nc2nc(C)nc3cc(NC(=O)CCl)ccc23)c1 | -78.5% (active) |
| CCCCCC(CCC)COC(=O)c1ccc(OC)cc1 (stereo unspecified) | 104% (inactive) |
| CC(=O)Nc1cccc(-n2cnc3cc(-c4ccc(O)cc4)ccc32)c1 | -0.935% (active) |
| COC(=O)c1cc(N=C2NC(=O)/C(=C/C=C/c3ccccc3)S2)ccc1O | 17.5% (inactive) |
| COc1ccc(-n2c(C)nc3c(c(C)nn3-c3ccccc3)c2=O)cc1 | -15.7% (active) |
| CCCCNC(=O)C(=O)NCCCC | 102% (inactive) |
| COc1ccc(/C(C)=C(\c2ccc(OCCN3CCCCCC3)cc2)c2ccc(OC(=O)C3CCCCC3)cc2)cc1 | -74.5% (active) |
| O=C(Nc1ccc2ncnc(Nc3ccc(F)c(Cl)c3)c2c1)c1ccccc1 | -8.33% (active) |
| c1ccc(Cn2cc3c(c2-c2ccccc2)CCc2cnoc2-3)cc1 | 66.5% (inactive) |
| Cc1cc(C)c(C#N)c(Sc2nc(C)c([N+](=O)[O-])c(C)c2C#N)n1 | 46% (inactive) |
| C=CCN1C(=O)/C(=C/C(=O)OC)S/C1=N\NC(=O)c1cc2ccc1/C=C\c1ccc(cc1)/C=C\2 | 76.3% (inactive) |
| CCOC(=O)CC(c1ccccc1)C(C#N)c1ccccc1 (stereo unspecified) | 101% (inactive) |
| NS(=O)(=O)c1ccc(Nc2nc(N/N=C/c3ccccn3)nc(Nc3ccccc3)n2)cc1 | -29.7% (active) |
